Bioassay records from PubChem BioAssay.
Hits are enriched below; roughly 5.3% of the tested compounds scored in any of these assays.
FMDV antiviral = blocks foot and mouth disease virus | hit rate 1.2% among 410,000 | Potency, µM (highest dose often 57.9 µM), most hits filed as inhibitors | FMDV antiviral cell-based qHTS | AID 1159524; calls by dose curve; tested in HEK293T cells; also: read-out not given here; nearly all actives have a fitted effect of over 45% in size
LASV entry inh = inhibitors of Lassa virus binding or cell entry; Lassa virus pseudotype entry inhibition, cell reporter; Potency, µM (doses to about 37.9 µM), actives largely listed as inhibitors; hit rate 1.2% among 300,000; AID 540256; calls by dose curve; tested in HEK293 cells; also: nearly all actives have a fitted effect of over 50% in size
Vaccinia Venus = vaccinia inhibition (Venus reporter); Vaccinia virus Venus reporter expression, fluorescence; Potency, µM (top dose mostly 36.5 µM), actives largely listed as inhibitors; hit rate 0.46% among 330,000; AID 720580; calls by dose curve; tested in A549 cells; also: nearly all actives have a fitted effect of over 30% in size
Marburg entry inh = inhibitors of Marburg virus binding or cell entry; hit rate 1.8% among 300,000; Potency, µM (series often up to 37.8 µM), most hits filed as inhibitors; Marburg virus pseudotyped entry inhibition, cell reporter; AID 540276; calls by dose curve; tested in HEK293 cells
VACV mCherry inh = vaccinia inhibition (mCherry reporter) | Vaccinia virus mCherry reporter infection, fluorescence | Potency, µM (highest dose often 36.5 µM), most hits filed as inhibitors | hit rate 0.63% among 310,000; calls by dose curve; tested in A549 cells; also: nearly all actives have a fitted effect of over 35% in size
HCV inh = blocks hepatitis C virus. Huh7.5.1 HCVcc-Cre infection, luciferase reporter, 44 h. AID 651820. hit rate 3.4% among 340,000. Potency, µM (doses to about 41.8 µM), hits mostly inhibitors; active = well fitted inhibition curve with a large enough effect; inconclusive = small, poorly fitted or top-dose-only effect, or another doubt; inactive = no such curve, though single readings can be large or run the other way
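Compounds are dispensed onto cells plated 4 h earlier at 1,000 per well, with HCVcc-Cre virus (about 0.5 moi) added next. Following 44 h of culture, luminescent signal is measured for 15 sec after 15 min with substrate at room temperature.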
Hits are given with their value; – = inactive; ? = inconclusive; · = no result shown; [ ] = remark or other dose.

SMILES	FMDV antiviral	LASV entry inh	Vaccinia Venus	Marburg entry inh	VACV mCherry inh	HCV inh
O=C(Nc1ccccc1C(=O)Nc1ccccc1)c1ccccc1F	–	·	·	·	·	–
COc1ccc(Cl)cc1NC(=O)CCn1cnc2ccccc2c1=O	?	–	–	–	·	11.2µM
Cc1ccc(CN2C(=O)N(c3ccc(F)cc3)C(=O)C2CC(=O)Nc2ccc(Cl)cc2)cc1 (stereo not given)	?	–	–	–	–	·
Clc1ccc(/C=C/c2ccncc2)cc1Cl	·	·	?	·	4.5µM	·
Cc1ccc(-n2nc3c(c2NC(=O)CC(C)C)CS(=O)(=O)C3)cc1	–	·	·	·	·	–
CCC(C)n1c(NC(=O)c2ccccc2)c(C#N)c2nc3ccccc3nc21 (stereo not given)	11µM	?	?	?	·	?
Cc1cccc(C(=O)NCC(=O)OCc2cc(=O)n3nc(C)sc3n2)c1	–	–	–	·	–	·
Cc1cc(C(F)F)n2nc(C(=O)Nc3sc4c(c3C(N)=O)CCC4)nc2n1	–	–	–	?	–	?
O=C(CSc1nnc(-c2cccs2)n1-c1ccccc1)N1CCCc2ccccc21	–	?	·	12µM	·	?
N#Cc1ccccc1Cn1cc(/C=N/Nc2ccc([N+](=O)[O-])cn2)c2ccccc21	–	–	–	?	–	2.51µM
C=CCNC(=O)N1C2=NC(C(=O)OC)=C(C(=O)OC)[C@@H]3N(C)c4ccccc4[C@]23C[C@H]1CO	·	?	·	–	·	·
N=C(N)SCc1ccccc1Cl	?	–	–	8.2µM	–	–
O=C(CSc1nc(=O)n(CCN2CCOCC2)c2c1CCCC2)Nc1ccc(F)cc1F	–	?	–	–	–	–
CC(C)NC(=O)Cn1c(SCC(=O)NC2CCCC2)nc2ccccc21	–	–	–	–	–	–
CC1OC(O[C@H]2C[C@@H](O)[C@]3(CO)[C@H]4[C@H](O)C[C@]5(C)[C@@H](C6=CC(=O)OC6)CC[C@]5(O)[C@@H]4CC[C@]3(O)C2)C(O)C(O)C1O (stereo not given in full)	·	·	0.0035µM	·	?	·
CCOC(=O)c1ccc(NC(=O)c2ccc3c(c2)C(=O)N(CC2CCCO2)C3=O)cc1 (stereo not given)	28.2µM	–	–	–	–	–
CCNS(=O)(=O)c1ccc(CCC(=O)Nc2cc(Cl)ccc2Oc2ccccc2)cc1	?	?	?	?	?	10µM
CC(=O)Nc1cc(C(=O)N2CC3(C)CC2CC(C)(C)C3)cc2ncn(CCc3ccccn3)c12 (stereo not given)	–	·	–	·	–	·
CCOC(=O)C1=C(N)n2c(s/c(=C/c3ccco3)c2=O)=C(C(=O)OCC)C1c1ccco1 (stereo not given)	·	·	·	–	·	·
Cc1nn(Cc2c(F)c(F)c(F)c(F)c2F)c(C)c1NC(=O)c1cccc(COc2ccc(Cl)cc2)c1	–	–	–	?	–	?
O=C(CCl)NCc1cc(-c2ccc(Cl)cc2)no1	?	?	?	?	10µM	11.2µM
CC1CN(C(=O)COC(=O)c2cc([N+](=O)[O-])ccc2Cl)CC(C)O1 (stereo not given)	–	–	–	–	–	–
Cc1ccc(C)c(N2CCN(C(=O)CSCc3ccccc3Cl)CC2)c1	–	?	–	·	–	·
Cn1cnnc1SCc1ccc(C(=O)N/N=C(/CCC(=O)O)c2ccc(C(C)(C)C)cc2)cc1	–	?	–	–	–	–
O=C(CN1CCN(c2ccccn2)CC1)Nc1ccc([N+](=O)[O-])cc1C(=O)Nc1ccccc1F	?	?	–	?	–	11µM
SMILES	FMDV antiviral	LASV entry inh	Vaccinia Venus	Marburg entry inh	VACV mCherry inh	HCV inh
CC(C)n1ncc2c(C(=O)NCCOc3ccccc3F)cc(C3CC3)nc21	?	?	–	?	–	?
CCCc1cc(=O)[nH]c(SCC(=O)c2cc(C)n(CCOC)c2C)n1	–	–	·	–	·	–
C[N+](C)(C)CCCN(Cc1ccc2c(c1)OCO2)C(=O)NC1CCCCC1	–	·	·	·	·	3.16µM
COc1ccc(NC(=O)COc2ccc(-n3cnnn3)cc2)cc1OC	–	–	–	–	–	?
CCCCCCCCCCCCCCC(F)C(=O)O (stereo not given)	–[6.7 µM]	·	–[3.33 µM]	·	–[3.33 µM]	·
CCOC(=O)c1nc(Nc2ccc(Nc3ccccc3)cc2)c2ccccc2n1	?	·	·	·	·	11µM
CCOc1ccc(-c2nonc2NC(=O)c2oc3cc(C)ccc3c2C)cc1	–	?	–	–	–	·
O=C(Nc1ccc(Br)cc1)c1ccc(F)c(S(=O)(=O)NCc2cccs2)c1	–	3.98µM	?	?	?	5.01µM
O=C1NC(=O)N(Cc2ccccc2)C(=O)/C1=C\C=C\c1ccco1	25µM	?	–	?	–	–
Cc1ccccc1-n1cnc2c(sc3nc(N4CCOCC4)c4c(c32)CCCC4)c1=O	–	?	–[7.34 µM]	?	–[7.34 µM]	18µM
CS/C(Nc1cc(Cl)ccc1Cl)=C(/C#N)C(=O)c1ccco1	?	5.01µM	–	?	–	–
COc1ccc(C(c2c(O)cc(C)n(Cc3ccco3)c2=O)N2CCN(c3ccccc3)CC2)cc1 (stereo not given)	?	–	–	·	–	·
Cc1cc(C)cc(N(C(=O)Cc2cccs2)C(C(=O)NC2CCCCC2)c2ccccn2)c1 (stereo not given)	–	–	·	–	·	–
CCN(CCCn1c(SCC#N)nc2ccccc2c1=O)c1ccccc1	?	?	·	9.2µM	·	?
COC(=O)c1ccc(Cn2cc(/C=C\[N+](=O)[O-])c3ccccc32)o1	40µM	?	–	?	–	–
COC1C(O)C(OC2CC[C@]3(C=O)C4C(OC(C)=O)C[C@@]5(C)C(C6=CC(=O)OC6)CC[C@]5(O)C4CC[C@]3(O)C2)OC(C)C1OC(C)=O (stereo not given in full)	–	·	–	·	–	·
CN(N=O)c1ccc2c(c1)Cc1ccccc1-2	·	·	–	·	–	·
COc1ccc(C=CC2=CC3(C)CC2(C)C(c2ccc(OC)cc2)CC3=O)cc1 (stereo not given)	·	·	·	–	·	·
Cc1ccc(NC(=O)C2CCN(S(=O)(=O)c3cc([N+](=O)[O-])ccc3Cl)CC2)nc1	?	·	·	·	·	5µM
O=[N+]([O-])c1ccc(Sc2cccc3cccnc23)c2cccnc12	?	?	·	?	·	10µM
CC(C)Oc1cccc(C(=O)Nc2ccc(Br)cc2F)c1	–	2µM	?	?	–	?
Cc1cc(C(=O)Nc2cccc(C(=O)O)c2)oc1C	?	3.55µM	–	?	–	–
c1coc(CNc2nc3ccccc3s2)c1	–	?	–	?	–	–
CCN(CC)CCCN(Cc1cc2ccc(C)c(C)c2[nH]c1=O)C(=O)NC1CCCCC1	–	–	·	?	·	5.6µM
COc1ccc(-c2noc(CSc3nc(N)cc(=O)[nH]3)n2)cc1	–	–	–	·	–	25µM
SMILES	FMDV antiviral	LASV entry inh	Vaccinia Venus	Marburg entry inh	VACV mCherry inh	HCV inh
O=C(CNC(=O)C1CCCCC1)OCc1ccccc1	·	·	–	·	–	·
Cc1ccc(S(=O)(=O)N(C)C[C@@H]2Oc3ccc(NC(=O)CCC(F)(F)F)cc3CC(=O)N([C@@H](C)CO)C[C@@H]2C)cc1	–	·	?	·	–	?
COc1cc(CN2CCc3ccc(NC(=O)CCc4ccccc4OC)cc3C2)ccc1O	–	·	·	·	·	?
CC(C)CCNC(=O)c1cccc(Nc2nc3ccccc3n3nnnc23)c1	–	–	?	–	?	·
CCn1c(=N)c(C(=O)NCc2ccccc2)cc2c(=O)n3cc(C)ccc3nc21	–	–	–	?	–	·
CN(C)CCNC(=O)c1cc2c(s1)-c1ccc(Cl)cc1SC2	?	·	3.5µM	·	?	11µM
O=[N+]([O-])c1ccc(-c2cnc(SCc3ccccc3Cl)[nH]2)cc1	?	–	?	–	·	?
C[C@@H]1CN([C@H](C)CO)C(=O)c2cc(NC(=O)Nc3ccc(C(F)(F)F)cc3)ccc2O[C@H]1CN(C)S(=O)(=O)c1ccc(Cl)cc1	–	·	–	·	–	?
O=C(COC(=O)c1cc([N+](=O)[O-])ccc1N1CCOCC1)c1ccccc1Cl	–	–	–	–	–	?
